Results on eleven compounds are retold here after ChEMBL document CHEMBL3988442, “University of Dundee, Small-Polar-MMV Screening Library” (2021).

Parameters in all cases: scale not given: direction of the effect not stated beside the values
The target of assay [1] is Protein translocase subunit SecA (Escherichia coli (strain K12)) (UniProt P10408). In words: Assay to Identify E. coli SecA ATPase Inhibitors. It counts as functional. To be noted: 30 µM.
The target of assay [2] is T1, Ubiquitin-activating enzyme e1, putative (Leishmania donovani (strain BPK282A1)) (UniProt E9BSI1).
T1 sequence (whole entry): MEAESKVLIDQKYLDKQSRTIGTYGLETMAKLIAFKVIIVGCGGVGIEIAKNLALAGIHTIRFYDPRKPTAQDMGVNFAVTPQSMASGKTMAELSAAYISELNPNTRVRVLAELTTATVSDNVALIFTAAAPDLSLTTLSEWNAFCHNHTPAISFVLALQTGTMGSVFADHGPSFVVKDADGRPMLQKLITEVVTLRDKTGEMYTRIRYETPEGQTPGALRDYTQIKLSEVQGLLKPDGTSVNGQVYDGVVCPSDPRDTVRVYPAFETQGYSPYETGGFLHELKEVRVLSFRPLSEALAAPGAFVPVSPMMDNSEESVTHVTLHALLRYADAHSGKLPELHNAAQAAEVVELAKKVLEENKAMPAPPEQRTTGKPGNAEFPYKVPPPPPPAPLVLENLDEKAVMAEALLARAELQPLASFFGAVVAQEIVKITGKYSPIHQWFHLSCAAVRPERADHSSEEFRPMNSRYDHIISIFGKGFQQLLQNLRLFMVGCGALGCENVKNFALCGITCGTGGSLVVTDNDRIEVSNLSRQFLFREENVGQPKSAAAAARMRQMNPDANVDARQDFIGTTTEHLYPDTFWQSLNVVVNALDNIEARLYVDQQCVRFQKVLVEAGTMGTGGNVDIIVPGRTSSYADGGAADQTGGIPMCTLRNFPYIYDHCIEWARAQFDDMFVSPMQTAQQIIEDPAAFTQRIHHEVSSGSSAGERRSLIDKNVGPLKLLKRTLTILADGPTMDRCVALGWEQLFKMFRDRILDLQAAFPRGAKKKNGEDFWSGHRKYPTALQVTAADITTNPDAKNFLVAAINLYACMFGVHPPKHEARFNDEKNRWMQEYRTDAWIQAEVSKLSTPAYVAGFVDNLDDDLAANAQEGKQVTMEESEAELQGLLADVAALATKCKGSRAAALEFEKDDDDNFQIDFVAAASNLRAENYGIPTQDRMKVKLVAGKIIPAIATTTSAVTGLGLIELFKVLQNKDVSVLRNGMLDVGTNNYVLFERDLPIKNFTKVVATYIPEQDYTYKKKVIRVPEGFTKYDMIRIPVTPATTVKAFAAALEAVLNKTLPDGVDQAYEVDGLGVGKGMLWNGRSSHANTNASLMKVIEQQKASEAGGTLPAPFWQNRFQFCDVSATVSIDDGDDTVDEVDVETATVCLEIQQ
Nature of the assay: Leishmania donovani Ubiquitin Activating Enzyme (LdE1). Type of assay: functional. To be noted: 30 µM.

Assay [3] deals with AMP-activated protein kinase, AMPK (Homo sapiens) (UniProt P54646+O43741+P54619+Q9UGJ0+Q9Y478+Q13131+Q9UGI9). In words: AMP-dependent Kinase enzyme assay. An in vitro enzyme assay that detects ADP turnover that is directly proportional to AMPK activity. This uses naive AMPK that is activated during the assay with MK-8722. Type of assay: functional. The settings on record: 30 µM.

Assay [4] addresses Sialic acid-binding Ig-like lectin 9 (Homo sapiens) (UniProt Q9Y336). In words: Hs-Siglec9 ALPHAscreen SOP 20170721. The settings on record: 10 µM. (Bead proximity is the source of the signal in Alpha formats.)
In the next assay the test system is Trypanosoma cruzi. Nature of the assay: Trypanosoma cruzi phosphomannomutase and mannose-1-phosphate guanylyltransferase assay. Type of assay: functional. The settings on record: 10 µM.
Assay [5] concerns the target T2, Arginase-2, mitochondrial (Homo sapiens) (UniProt P78540).
T2 sequence (whole entry): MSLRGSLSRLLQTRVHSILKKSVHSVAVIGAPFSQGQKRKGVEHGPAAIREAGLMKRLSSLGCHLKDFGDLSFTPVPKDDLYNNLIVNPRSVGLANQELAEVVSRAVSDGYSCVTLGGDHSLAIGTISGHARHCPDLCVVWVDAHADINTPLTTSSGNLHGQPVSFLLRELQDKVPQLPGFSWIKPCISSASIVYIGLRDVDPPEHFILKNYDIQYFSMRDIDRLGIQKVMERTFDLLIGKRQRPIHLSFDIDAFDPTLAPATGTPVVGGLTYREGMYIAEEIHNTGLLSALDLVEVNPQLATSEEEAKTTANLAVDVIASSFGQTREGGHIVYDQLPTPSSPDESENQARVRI
In words: in vitro enzyme assay to detect the production of urea directly proportional to the activity of Arginase II. Further: in the data most compounds retested in dose-response had high values. The settings on record: 33.3 µM. Type of assay: functional.

The target of assay [6] is T3, Proteasome subunit beta (Trypanosoma cruzi) (UniProt O96673).
T3 sequence (whole entry): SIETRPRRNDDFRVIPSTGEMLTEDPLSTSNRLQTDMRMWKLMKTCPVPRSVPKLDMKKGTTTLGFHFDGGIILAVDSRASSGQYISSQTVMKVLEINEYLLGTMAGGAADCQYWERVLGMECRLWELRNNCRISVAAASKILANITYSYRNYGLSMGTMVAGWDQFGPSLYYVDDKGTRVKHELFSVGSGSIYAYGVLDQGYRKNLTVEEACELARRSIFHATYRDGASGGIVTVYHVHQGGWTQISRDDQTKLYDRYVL
Nature of the assay: Trypanosoma cruzi proteasome chymotrypsin-like activity (TcProtChymo) assay. Further: in the data most compounds retested in dose-response had high values. It counts as functional. To be noted: 9.37 µM.

For the next assay, the species on record is Homo sapiens. Nature of the assay: To identify inhibition of the IFN signalling (Jak-Stat) pathway via expression of an eGFP reporter gene under the control of an IFN-stimulated response element (ISRE) containing MxA promoter. The settings on record: 30 µM. Type of assay: functional. Background: In a reporter assay the amount or activity of a reporter protein is the signal.

The target in assay [7] is T4, Tyrosyl-tRNA synthetase, putative (Trypanosoma cruzi (strain CL Brener)) (UniProt Q4DSP6).
T4 sequence (whole entry): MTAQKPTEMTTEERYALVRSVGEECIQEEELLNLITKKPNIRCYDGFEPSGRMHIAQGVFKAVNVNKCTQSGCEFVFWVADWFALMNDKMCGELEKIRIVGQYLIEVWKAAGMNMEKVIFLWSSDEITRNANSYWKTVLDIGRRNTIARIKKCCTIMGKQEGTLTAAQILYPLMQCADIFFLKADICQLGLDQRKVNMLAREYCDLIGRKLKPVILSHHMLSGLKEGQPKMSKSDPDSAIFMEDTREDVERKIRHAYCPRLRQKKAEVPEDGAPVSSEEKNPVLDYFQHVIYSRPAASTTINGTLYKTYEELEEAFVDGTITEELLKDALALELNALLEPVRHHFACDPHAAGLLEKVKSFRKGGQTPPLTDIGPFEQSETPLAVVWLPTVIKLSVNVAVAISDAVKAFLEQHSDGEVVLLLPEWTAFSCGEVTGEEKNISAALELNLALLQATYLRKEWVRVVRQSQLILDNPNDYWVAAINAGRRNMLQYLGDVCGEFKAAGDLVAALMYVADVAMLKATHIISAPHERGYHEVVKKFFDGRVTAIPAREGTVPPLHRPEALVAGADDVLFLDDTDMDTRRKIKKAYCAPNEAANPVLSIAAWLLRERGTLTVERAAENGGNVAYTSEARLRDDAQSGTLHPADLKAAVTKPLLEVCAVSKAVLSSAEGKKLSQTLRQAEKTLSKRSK
In words: Trypanosoma cruzi tyrosyl tRNA synthetase (TcYRS) _High Tyrosine SOP. Further: in the data most compounds retested in dose-response had high values. Type of assay: functional. The settings on record: 30 µM.

In assay [8] the target is T4, Tyrosyl-tRNA synthetase, putative (Trypanosoma cruzi (strain CL Brener)). In words: Trypanosoma cruzi tyrosyl tRNA synthetase (TcYRS) SOP. Type of assay: functional. To be noted: 30 µM.
Assay [9] addresses Chromo domain-containing protein 1 (Saccharomyces cerevisiae (strain ATCC 204508 / S288c) (Baker's yeast)) (UniProt P32657). In words: ScCHD-1 Enzyme Inhibition Assay. Further: in the data most compounds retested in dose-response had high values. Type of assay: functional. To be noted: 30 µM.

For some of these results: Results with a measured potency or affinity are listed apart.

Sialic acid-binding Ig-like lectin 9 (Homo sapiens), sequence (Q9Y336 whole entry): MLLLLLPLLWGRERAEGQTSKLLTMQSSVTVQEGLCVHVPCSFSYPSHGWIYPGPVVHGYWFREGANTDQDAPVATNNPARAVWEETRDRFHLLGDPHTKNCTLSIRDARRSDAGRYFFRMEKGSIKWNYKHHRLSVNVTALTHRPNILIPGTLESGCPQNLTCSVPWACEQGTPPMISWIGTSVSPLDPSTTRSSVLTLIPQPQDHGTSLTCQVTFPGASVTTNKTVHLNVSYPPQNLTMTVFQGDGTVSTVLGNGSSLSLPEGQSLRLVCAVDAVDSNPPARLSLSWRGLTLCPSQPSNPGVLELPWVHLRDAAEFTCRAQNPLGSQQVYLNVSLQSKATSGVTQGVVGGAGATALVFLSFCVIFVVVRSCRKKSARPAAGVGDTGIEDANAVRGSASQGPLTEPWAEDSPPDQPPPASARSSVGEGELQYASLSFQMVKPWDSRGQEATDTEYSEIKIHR
Protein translocase subunit SecA (Escherichia coli (strain K12)), sequence (P10408 whole entry): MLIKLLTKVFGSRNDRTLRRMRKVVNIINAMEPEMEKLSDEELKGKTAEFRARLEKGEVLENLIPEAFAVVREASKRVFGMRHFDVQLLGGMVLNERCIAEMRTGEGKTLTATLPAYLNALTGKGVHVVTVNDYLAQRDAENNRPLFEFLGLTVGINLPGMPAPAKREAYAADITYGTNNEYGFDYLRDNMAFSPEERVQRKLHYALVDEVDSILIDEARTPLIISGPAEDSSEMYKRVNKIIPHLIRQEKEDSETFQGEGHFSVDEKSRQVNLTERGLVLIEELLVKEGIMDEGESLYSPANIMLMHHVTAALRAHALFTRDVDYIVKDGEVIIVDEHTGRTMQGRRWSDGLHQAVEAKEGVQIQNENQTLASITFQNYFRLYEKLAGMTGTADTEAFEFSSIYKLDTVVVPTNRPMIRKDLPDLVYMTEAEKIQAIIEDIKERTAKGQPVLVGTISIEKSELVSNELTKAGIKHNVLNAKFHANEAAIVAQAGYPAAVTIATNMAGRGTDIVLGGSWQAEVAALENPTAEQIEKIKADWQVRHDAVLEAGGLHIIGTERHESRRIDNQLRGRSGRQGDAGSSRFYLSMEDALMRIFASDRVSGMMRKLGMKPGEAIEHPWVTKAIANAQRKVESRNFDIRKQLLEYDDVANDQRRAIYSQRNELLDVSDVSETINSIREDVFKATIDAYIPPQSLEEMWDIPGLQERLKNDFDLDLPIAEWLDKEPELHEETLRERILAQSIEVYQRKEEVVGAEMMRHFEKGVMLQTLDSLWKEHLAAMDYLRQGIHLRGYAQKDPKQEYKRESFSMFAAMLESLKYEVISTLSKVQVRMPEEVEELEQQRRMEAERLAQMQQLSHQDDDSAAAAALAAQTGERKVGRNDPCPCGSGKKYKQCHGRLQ
Chromo domain-containing protein 1 (Saccharomyces cerevisiae (strain ATCC 204508 / S288c) (Baker's yeast)), sequence (P32657 whole entry, the tested form may be a part): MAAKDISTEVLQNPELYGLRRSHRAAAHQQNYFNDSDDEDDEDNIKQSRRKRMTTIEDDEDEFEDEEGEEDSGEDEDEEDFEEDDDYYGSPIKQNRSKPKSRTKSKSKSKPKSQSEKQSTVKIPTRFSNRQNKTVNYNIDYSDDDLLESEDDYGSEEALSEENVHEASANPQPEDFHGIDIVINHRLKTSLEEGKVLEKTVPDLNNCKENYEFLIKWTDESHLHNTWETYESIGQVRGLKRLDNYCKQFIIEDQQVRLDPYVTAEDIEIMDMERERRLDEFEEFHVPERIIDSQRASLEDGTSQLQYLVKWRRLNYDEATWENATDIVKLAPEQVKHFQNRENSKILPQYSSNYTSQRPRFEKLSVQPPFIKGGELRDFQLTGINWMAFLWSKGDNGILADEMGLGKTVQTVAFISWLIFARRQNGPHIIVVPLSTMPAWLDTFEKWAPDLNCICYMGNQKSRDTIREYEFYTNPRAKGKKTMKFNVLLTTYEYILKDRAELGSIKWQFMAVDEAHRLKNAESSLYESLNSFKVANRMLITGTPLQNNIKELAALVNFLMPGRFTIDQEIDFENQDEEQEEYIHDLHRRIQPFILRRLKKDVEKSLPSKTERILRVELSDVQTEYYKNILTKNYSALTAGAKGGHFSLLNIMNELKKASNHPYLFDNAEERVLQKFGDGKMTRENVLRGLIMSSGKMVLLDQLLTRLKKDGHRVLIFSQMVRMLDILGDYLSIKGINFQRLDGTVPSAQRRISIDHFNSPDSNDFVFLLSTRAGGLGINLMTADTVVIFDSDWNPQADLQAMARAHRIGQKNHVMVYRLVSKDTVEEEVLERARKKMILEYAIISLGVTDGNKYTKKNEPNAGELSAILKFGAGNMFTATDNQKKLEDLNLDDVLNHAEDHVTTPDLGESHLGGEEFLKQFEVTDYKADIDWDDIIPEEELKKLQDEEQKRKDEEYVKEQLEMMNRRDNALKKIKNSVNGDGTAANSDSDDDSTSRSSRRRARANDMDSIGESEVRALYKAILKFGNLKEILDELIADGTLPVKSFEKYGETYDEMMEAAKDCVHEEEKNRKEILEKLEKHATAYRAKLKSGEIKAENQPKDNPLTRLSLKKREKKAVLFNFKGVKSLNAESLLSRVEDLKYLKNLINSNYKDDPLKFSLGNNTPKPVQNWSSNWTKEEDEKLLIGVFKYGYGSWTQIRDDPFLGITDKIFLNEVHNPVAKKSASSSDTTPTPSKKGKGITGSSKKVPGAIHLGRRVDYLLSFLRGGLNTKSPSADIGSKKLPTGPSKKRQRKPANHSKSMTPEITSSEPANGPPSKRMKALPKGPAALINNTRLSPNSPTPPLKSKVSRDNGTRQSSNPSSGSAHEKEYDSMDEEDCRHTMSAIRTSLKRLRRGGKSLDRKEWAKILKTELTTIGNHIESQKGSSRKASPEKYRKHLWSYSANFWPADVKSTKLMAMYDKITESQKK

In the case of `O=C(O)c1ccn(-c2ccccc2NS(=O)(=O)c2ccccc2)n1`, the Percent Effect is -4.7% in assay [1]; 0% in [2]; 0.362% in assay [3]; 0.187% in [4]; -5.16% in the assay on Trypanosoma cruzi; 2.08% in assay [5]. The Percent Effect is 9.24% in [6]; 7.84% in the assay listed under Homo sapiens; 3.83% in assay [7]; 3.7% in assay [8]; -5.14% in [9].

For the compound `CCn1nccc1CNC(=O)NC1CCCCC1`, the Percent Effect was -3.38% in assay [1]; 7.79% in assay [2]; 7.6% in [3]; -2.52% in [4]; -7.18% with Trypanosoma cruzi; 0% in assay [5]. Besides, the Percent Effect in assay [6] is 9.98%; in the assay listed under Homo sapiens, 12%; in assay [7], 1.07%; in assay [8] it was 3.7%; in [9] it was -2.19%.

With `CCc1cc(NCCNc2cccnc2)n2nccc2n1`, the Percent Effect in assay [1] was -3.38%; in assay [2], 2.7%; in [3] it was 3.96%; in assay [4], 4.15%; in the assay on Trypanosoma cruzi, -3.09%; in assay [5], 1.91%. Also, the Percent Effect in assay [6] is 10%; in the assay filed under Homo sapiens, 13.2%; in assay [7], 4.76%; in [8], 7.32%; in assay [9], -3.82%.

For `CC(CNC(=O)c1cccnc1Oc1cccnc1)N(C)C` (stereo unspecified), the Percent Effect in [1] was -0.805%; in assay [2], 18.9%; in assay [3] it was -3.66%; in [4], 10.5%; in the assay on Trypanosoma cruzi, 6.56%; in assay [5] it was 10%. Also, the Percent Effect was 12.9% in assay [6]; 4.67% in the assay filed under Homo sapiens; 4.76% in assay [7]; 17.1% in [8]; -1.51% in assay [9].

Turning to `CCOc1ccc(C(=O)NS(=O)(=O)c2cncc(Br)c2)cc1OC`, the Percent Effect in assay [1] is -4.35%; in [2], 13.5%; in assay [3], -8.62%; in assay [4], 34.9%; with Trypanosoma cruzi it was 10.6%; in assay [5], 3.81%. Also, the Percent Effect in [6] was 0.517%; in the assay filed under Homo sapiens, 2.53%; in assay [7], 3.7%; in [8], 9.76%; in assay [9] it was -13.3%.

Consider `Cc1nc(CN2CCCC(NCCc3ccccc3Cl)C2)no1` (stereo unspecified), for which the Percent Effect in assay [1] was -4.45%; in [2], 7.59%; in [3] it was 4.77%; in assay [4] it was 11.6%; in the assay on Trypanosoma cruzi, 2.36%; in assay [5], -1.14%. Further, the Percent Effect was -3.19% in [6]; -4.21% in the assay listed under Homo sapiens; 5.42% in assay [7]; 8.86% in [8]; -0.689% in assay [9].

For `CN(C)c1nccc(N2CCO[C@H]3CN(CC4CCOCC4)C[C@H]32)n1`, the Percent Effect was 1.86% in assay [1]; 11% in assay [2]; -5.46% in [3]; 12.4% in assay [4]; 4.37% in the assay with Trypanosoma cruzi; -3.59% in assay [5]. Moreover, the Percent Effect in assay [6] is 10.5%; in the assay listed under Homo sapiens, 30.6%; in [7], 4.17%; in assay [8] it was 18.5%; in [9] it was -7.93%.

In the case of `CCN(C(=O)CN(C)C(c1cccc(F)c1)c1ccccn1)C1CC1` (stereo unspecified), the Percent Effect in assay [1] was -1.83%; in assay [2], -5.2%; in assay [3], -4.08%; in [4], 9.51%; with Trypanosoma cruzi it was 6.74%; in assay [5], -2.49%. Further, the Percent Effect in assay [6] was 2.37%; in the assay filed under Homo sapiens, 4.69%; in assay [7], 6.8%; in [8], 7.32%; in [9] it was -10.2%.

On to `CCN(CC)C(C(=O)NCc1ccc(N2CCCC2)nc1)C(C)C` (stereo unspecified), for which the Percent Effect in [1] is -6%; in assay [2] it was 5.41%; in assay [3], -3.6%; in assay [4], 6.67%; in the assay on Trypanosoma cruzi, -5.94%; in assay [5], -4.41%. Besides, the Percent Effect is 11.9% in [6]; 10.1% in the assay listed under Homo sapiens; 2.46% in assay [7]; 1.24% in assay [8]; -4.84% in assay [9].

With `Cc1ccc(C(=O)NC2CCN(Cc3noc(CC(C)C)n3)CC2)s1`, the Percent Effect in assay [1] was -4.45%; in assay [2], 2.6%; in assay [3], 3.54%; in [4] it was 0.891%; in the assay with Trypanosoma cruzi it was -8.75%; in assay [5] it was -8.28%. The Percent Effect is 8.82% in assay [6]; 29.7% in the assay listed under Homo sapiens; -3.23% in assay [7]; 1.24% in [8]; -1.38% in assay [9].

Take `Cc1cc(O)c(OCC(=O)/N=c2\[nH]cc(C)s2)cn1`: the Percent Effect in assay [1] is -5.77%; in [2], 18.4%; in assay [3], 3.17%; in assay [4] it was 0.981%; with Trypanosoma cruzi it was 3.6%; in [5] it was -5.92%. Further, the Percent Effect is 5.85% in assay [6]; -4.26% in the assay filed under Homo sapiens; 5.32% in [7]; 10.4% in assay [8]; -2.08% in assay [9].
